Assay outcomes from PubChem BioAssay.
This is one part of a sample in which hits are shown more often than they occur.
FBPA Giardia inh = Giardia lamblia aldolase inhibition; purified Giardia FBPA; A8B2U2; AID 2451; 0.71% of 290,000 active; Potency, µM (top dose mostly 59.6 µM), for inactives: at the top dose activity, negative = inhibition, usual class: inhibitors; also: potency is read from the fitted curve at half-maximal effect; % is scaled to controls: 0 for no effect and ±100 for the full control effect; nearly all actives have a fitted effect of over 55% in size
Target sequence (A8B2U2 whole entry, looked up): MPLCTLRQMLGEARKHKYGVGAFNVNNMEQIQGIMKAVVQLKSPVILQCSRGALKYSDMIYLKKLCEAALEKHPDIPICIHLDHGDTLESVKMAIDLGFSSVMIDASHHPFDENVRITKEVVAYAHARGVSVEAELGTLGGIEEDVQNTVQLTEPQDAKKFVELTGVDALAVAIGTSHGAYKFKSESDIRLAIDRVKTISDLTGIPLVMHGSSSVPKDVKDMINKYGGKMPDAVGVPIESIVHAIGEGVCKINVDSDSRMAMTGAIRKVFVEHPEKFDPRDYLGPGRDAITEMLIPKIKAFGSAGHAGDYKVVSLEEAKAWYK
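Giardia FBPA (40 nM reagent) was preincubated 10 min at RT with compound (up to 57.5 uM final), then substrate plus GAPDH/TPI/NAD/arsenate coupling system with diaphorase/resazurin was added; resorufin fluorescence (525/598 nm) was read after 20 min.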
RE007 growth inh = less growth of the S. pombe RE007 Vpr strain; S. pombe RE007 Vpr strain, BacTiter-Glo ATP luminescence, 24 h; 0.21% of 360,000 active; Potency, µM (titrated, usually from 92.2 µM), for the others: at the top dose activity change, negative = less growth, hits mostly inhibitors; AID 651644; active = well fitted falling curve with a large enough effect; inconclusive = small, poorly fitted or top-dose-only effect; inactive = no such curve, though single readings can be large or run the other way; also: potency is read from the fitted curve at half-maximal effect; % is scaled to controls: 0 for no effect and ±100 for the full control effect; nearly all actives have a fitted effect of over 50% in size
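Fission yeast strain RE007, carrying one chromosomally integrated HIV-1 vpr copy, was seeded at OD 0.01 in PMG+AL medium with 23 nL pinned compound. After 24 h at 30 °C and 99% humidity, viability was read by BacTiter-Glo luminescence.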
LmPK inh = LmPK (Leishmania mexicana) enzyme inhibition; Q27686; purified LmPK, Kinase-Glo ATP luminescence, 1 h; Potency, µM (top dose mostly 57.5 µM), for inactives: top-dose activity change, negative = inhibition, hits mostly inhibitors; 0.37% of 290,000 active; AID 1721; also: potency is read from the fitted curve at half-maximal effect; % is scaled to controls: 0 for no effect and ±100 for the full control effect
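Screened at intermediate enzyme activity to detect both inhibitors and activators: LmPK at 0.1 nM, with a 0.5 nM enzyme column as activation reference. PEP 0.5 mM, ADP 0.1 mM; ATP detected by luminescence after 1 h.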
Shiga inhibitor = blocks Shiga toxin action in Vero cells | inhibition, % at 38.7 µM | Vero cells, Shiga toxin protein synthesis inhibition reporter | 9.2% of 290,000 active; in the data active = inhibition mostly above about 28%, no sharp cut-off; inactive = mostly below about 43%; also: 0% is about no effect
Cycloheximide cs = counter-screen hit for Shiga toxin inhibitors, cycloheximide | AID 2314 | cell reporter, cycloheximide protein synthesis inhibition counterscreen | max response, % | 12% of 300,000 active; in the data active = max response mostly above about 13%, no sharp cut-off; inactive = mostly below about 14%; also: read at 38.3 µM for the half of the compounds with a filed dose; 0% is about no effect
TbPYK inhibitor = T. brucei pyruvate kinase inhibition | Q57TT1 | TbPYK enzyme, Kinase-Glo Plus ATP luminescence, 45 min | Potency, µM (highest dose often 76.8 µM), inactives show at the top dose activity, negative = inhibition, hits mostly inhibitors | 0.12% of 410,000 active | AID 624173; also: potency is read from the fitted curve at half-maximal effect; % is scaled to controls: 0 for no effect and ±100 for the full control effect; nearly all actives have a fitted effect of over 50% in size
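Enzyme and substrate buffer are dispensed first and compound is pin-transferred. ADP at 130 uM final then starts the reaction, which runs 45 min at room temperature. Detection reagent is added for 10 min before luminescence is imaged.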
* hit, by the source's call; ? = inconclusive; . = no result given; + = active, no number; [ ] = remark or other dose. Unless noted, calls follow the shape of the dose curve; as a rule, active = well fitted curve in the direction sought with a large enough effect; inconclusive = small, poorly fitted or top-dose-only effect, or another doubt; inactive = no such curve, though single readings can be large; an effect the other way counts as inactive or inconclusive.

SMILES	FBPA Giardia inh	RE007 growth inh	LmPK inh	Shiga inhibitor	Cycloheximide cs	TbPYK inhibitor
O=C(Nc1cccc(F)c1)/C(=C/c1ccco1)NC(=O)c1ccco1	.	7%	-10%	25	20*	-24%
O=C(NCc1ccccc1)Nc1cccn(Cc2ccccc2F)c1=O	-5%	2%	-2%	5	20*	2%
CCOC(=O)c1c(S(=O)(=O)NCC(=O)Nc2cccc(C)c2)c(C)n(C)c1C	.	-3%	9%	-10	-5	6%
CCOc1ccc(C(=O)N(Cc2ccc(C(C)C)cc2)Cc2ccco2)cc1	.	.	.	.	.	-8%
CCn1c(C)nc2cc(C(=O)N/N=C(\C)c3ccccc3O)ccc21	12%	1%	9%	85*	31*	-2%
O=C(CCc1ccccc1)NNC(=O)c1ccccc1Cl	-5%	-4%	-4%	.	-4	3%
CC(SC(C)C(=O)NN=Cc1c[nH]c2ccccc12)C(=O)NN=Cc1c[nH]c2ccccc12 (centres undefined)	.	-10%	.	.	.	9%
CCc1ccccc1-n1c(-c2ccncc2)n[nH]c1=S	7%	18%	13µM*	-8	6	25µM*
CCOC(=O)c1c(C)[nH]c(N=Nc2ccc(C)cc2C)c1C	-21%	-3%	1%	183*	37*	2%
CCn1c(SCC(=O)c2ccc(Cl)cc2)nnc1-c1ccoc1C	-13%	-16%	0%	17*	33*	-21%
Cc1ccc(CNC(=O)CSc2ccsc2[N+](=O)[O-])cc1	0%	16%	3%	72*	54*	-9%
COc1ccccc1C(CC(=O)c1ccccc1)CC(=O)c1ccccc1	-5%	16%	-4%	-18	14	-1%
CC1OC(Nc2ccc(N=Nc3ccccc3)cc2)C(O)C(O)C1O (centres undefined)	0%	-23%	-3%	118*	37*	2%
O=C1CC(/C=C/c2ccncc2)=Nc2ccccc2N1	5%	-8%	-4%	33	30*	-13%
Cc1ccc(C2CC(=O)N(Cc3ccccc3)c3c2c(C)nn3-c2nc(C)cc(C)n2)cc1 (centres undefined)	.	.	.	.	.	-1%
CCOC(=O)c1ccc2c(c1)N(Cc1ccc(F)cc1Cl)C(=O)c1ccccc1S2	.	.	.	.	.	-8%
Cc1ccc(/C=C/C(=O)NCC2COc3ccccc3O2)o1 (centres undefined)	-16%	-3%	-23%	18	16*	?
CSc1nnc(-c2ccccc2)o1	1%	-12%	-1%	48	-3	-4%
O=C(N1CCN(c2ccccc2F)CC1)C1(c2cccs2)CCOCC1	9%	4%	-3%	-16	8	6%
Cc1ccc(Nc2ccc(N3CCN(C(=O)c4cccc([N+](=O)[O-])c4)CC3)nn2)cc1	.	.	.	.	.	1%
CCOC(=O)CCN1C(=O)[C@H]2[C@H]3[C@H](O)[C@H](O)C/C(=N/NC(=O)OCC)[C@H]3CC[C@@H]2C1=O	1%[12.9 µM]	.	.	.	.	.
CCCOC(=O)c1cc(-c2ccc(C=O)o2)ccc1Cl	5%	-4%	-1%	31	29*	3%
Cc1ccc(Cl)cc1N1CCN(c2nc3ccccc3c3nc(-c4cccnc4)nn23)CC1	.	.	.	.	.	-5%
COc1cc(NC(=O)C2Cc3ccccc3N2C(=O)c2ccccc2)cc(OC)c1 (centres undefined)	.	.	.	.	.	1%
CCOc1ccc(N2CC(C(=O)N3CCCc4ccccc43)CC2=O)cc1 (centres undefined)	18%	2%	-4%	64*	31*	-25%
CC[C@]1(O)C[C@@H]2CN(CCc3c([nH]c4ccccc34)[C@](C(=O)OC)(c3cc4c(cc3OC)N(C=O)[C@H]3[C@@](O)(C(=O)OC)[C@H](C(=O)OC)[C@@]5(CC)C=CCN6CC[C@]43[C@H]65)C2)C1	4%	.	.	.	.	.
Cc1cccc(OCCSc2nnc(-c3ccoc3C)n2C)c1	8%	3%	0%	35	5	8%
O=C(N/N=C/c1cc([N+](=O)[O-])ccc1O)Nc1ccccc1	12%	-7%	-5%	15	11	3%
CC(C)OC(=O)c1ccc(NC(=O)c2ccccc2)cc1	-1%	8%	-6%	69*	66*	0%
COc1ccc(/C=C/C(=O)O/N=C(\N)c2ccccc2)cc1OC	2%	-23%	-3%	28*	36*	5%
